Data taken from the supplement of paper PMC12282887.
± gives the standard deviation of the averaged measurements.

Columns and labels:
Experiment in all cases: promoter activity interaction Z-score (Lux/OD deviation from empty-vector control); higher = stronger promoter induction by the compound
[1] = tested on: E. coli BW25113 acrABp lux reporter
How it was run: (§1)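 E. coli BW25113 (wild type or marA, soxS or rob deletion) carrying low-copy luxCDABE promoter reporters grew in 40 µl LB Lennox in 384-well plates at 37°C. Each compound was tested at four 1:2 dilutions in biological duplicates. OD600 and luminescence were read every 30 min for 12 h. Areas were taken over 0–8 h (wild type) or 1–9 h (mutants), and wells below 10% of median growth area were removed. The score is the Z-transformed residual of growth-normalised luminescence fitted against the empty-vector control.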

[2] = tested on: E. coli BW25113 micFp lux reporter
How it was run: as §1

[3] = tested on: E. coli BW25113 ompFp lux reporter
How it was run: as §1

[4] = tested on: E. coli BW25113 robp lux reporter
How it was run: as §1

[5] = tested on: E. coli BW25113 soxSp lux reporter
How it was run: as §1

[6] = tested on: E. coli BW25113 tolCp lux reporter
How it was run: as §1

[7] = 7 µg/ml, genetic background: wild type
[8] = 7 µg/ml, genetic background: ΔmarA
[9] = 7 µg/ml, genetic background: Δrob
[10] = 7 µg/ml, genetic background: ΔsoxS
[11] = 14 µg/ml, genetic background: wild type
[12] = 14 µg/ml, genetic background: ΔmarA
[13] = 14 µg/ml, genetic background: Δrob
[14] = 14 µg/ml, genetic background: ΔsoxS
[15] = 28 µg/ml, genetic background: wild type
[16] = 28 µg/ml, genetic background: ΔmarA
[17] = 28 µg/ml, genetic background: Δrob
[18] = 28 µg/ml, genetic background: ΔsoxS
[19] = 56.1 µg/ml, genetic background: wild type
[20] = 56.1 µg/ml, genetic background: ΔmarA
[21] = 56.1 µg/ml, genetic background: Δrob
[22] = 56.1 µg/ml, genetic background: ΔsoxS

Compound: COc1cc(NS(=O)(=O)c2ccc(N)cc2)ncn1 [Sulfamonomethoxine]
- promoter activity interaction Z-score [1, 7]: -0.0629 ± 0.12
- promoter activity interaction Z-score [1, 8]: -0.0827 ± 0.19
- promoter activity interaction Z-score [1, 9]: -0.194 ± 0.069
- promoter activity interaction Z-score [1, 10]: -0.131 ± 0.45
- promoter activity interaction Z-score [1, 11]: -0.0954 ± 0.051
- promoter activity interaction Z-score [1, 12]: 0.444 ± 0.69
- promoter activity interaction Z-score [1, 13]: 0.0478 ± 0.2
- promoter activity interaction Z-score [1, 14]: -0.102 ± 0.4
- promoter activity interaction Z-score [1, 15]: 0.289 ± 0.03
- promoter activity interaction Z-score [1, 16]: 0.686 ± 0.39
- promoter activity interaction Z-score [1, 17]: 0.139 ± 0.014
- promoter activity interaction Z-score [1, 18]: -0.0503 ± 0.27
- promoter activity interaction Z-score [1, 19]: 0.594 ± 0.059
- promoter activity interaction Z-score [1, 20]: 1.43 ± 0.56
- promoter activity interaction Z-score [1, 21]: 1.32 ± 0.6
- promoter activity interaction Z-score [1, 22]: 0.654 ± 0.63
- promoter activity interaction Z-score [2, 7]: -0.11 ± 0.081
- promoter activity interaction Z-score [2, 8]: -0.104 ± 0.066
- promoter activity interaction Z-score [2, 9]: 0.00985 ± 0.087
- promoter activity interaction Z-score [2, 10]: -0.0124 ± 0.09
- promoter activity interaction Z-score [2, 11]: 0.129 ± 0.024
- promoter activity interaction Z-score [2, 12]: -0.112 ± 0.13
- promoter activity interaction Z-score [2, 13]: -0.0554 ± 0.081
- promoter activity interaction Z-score [2, 14]: 0.0346 ± 0.00076
- promoter activity interaction Z-score [2, 15]: -0.113 ± 0.28
- promoter activity interaction Z-score [2, 16]: 0.0381 ± 0.13
- promoter activity interaction Z-score [2, 17]: -0.0788 ± 0.15
- promoter activity interaction Z-score [2, 18]: -0.00695 ± 0.03
- promoter activity interaction Z-score [2, 19]: 0.345 ± 0.27
- promoter activity interaction Z-score [2, 20]: -0.0779 ± 0.035
- promoter activity interaction Z-score [2, 21]: 0.446 ± 0.3
- promoter activity interaction Z-score [2, 22]: 0.145 ± 0.15
- promoter activity interaction Z-score [3, 7]: 0.897 ± 1
- promoter activity interaction Z-score [3, 8]: 0.44 ± 0.78
- promoter activity interaction Z-score [3, 9]: 0.229 ± 0.2
- promoter activity interaction Z-score [3, 10]: 0.152 ± 0.17
- promoter activity interaction Z-score [3, 11]: 0.907 ± 0.69
- promoter activity interaction Z-score [3, 12]: 0.36 ± 0.52
- promoter activity interaction Z-score [3, 13]: 0.708 ± 0.82
- promoter activity interaction Z-score [3, 14]: 0.102 ± 0.078
- promoter activity interaction Z-score [3, 15]: 1.05 ± 0.98
- promoter activity interaction Z-score [3, 16]: 1.11 ± 0.74
- promoter activity interaction Z-score [3, 17]: 0.731 ± 0.18
- promoter activity interaction Z-score [3, 18]: 0.341 ± 0.13
- promoter activity interaction Z-score [3, 19]: 2.04 ± 0.99
- promoter activity interaction Z-score [3, 20]: 2.09 ± 0.78
- promoter activity interaction Z-score [3, 21]: 2.95 ± 1.7
- promoter activity interaction Z-score [3, 22]: 1.94 ± 0.43
- promoter activity interaction Z-score [4, 7]: 1.09 ± 0.49
- promoter activity interaction Z-score [4, 8]: 0.0134 ± 0.083
- promoter activity interaction Z-score [4, 9]: -0.027 ± 0.51
- promoter activity interaction Z-score [4, 10]: -0.114 ± 0.21
- promoter activity interaction Z-score [4, 11]: 1.2 ± 0.46
- promoter activity interaction Z-score [4, 12]: -0.0907 ± 0.34
- promoter activity interaction Z-score [4, 13]: 0.416 ± 0.81
- promoter activity interaction Z-score [4, 14]: -0.326 ± 0.46
- promoter activity interaction Z-score [4, 15]: 0.911 ± 0.12
- promoter activity interaction Z-score [4, 16]: 1.16 ± 0.43
- promoter activity interaction Z-score [4, 17]: 0.643 ± 0.1
- promoter activity interaction Z-score [4, 18]: 0.227 ± 0.12
- promoter activity interaction Z-score [4, 19]: 2 ± 0.41
- promoter activity interaction Z-score [4, 20]: 2.2238 ± 0.0018
- promoter activity interaction Z-score [4, 21]: 1.45 ± 0.23
- promoter activity interaction Z-score [4, 22]: 1.99 ± 0.18
- promoter activity interaction Z-score [5, 7]: -0.238 ± 0.08
- promoter activity interaction Z-score [5, 8]: -0.23 ± 0.096
- promoter activity interaction Z-score [5, 9]: -0.34 ± 0.09
- promoter activity interaction Z-score [5, 10]: -0.327 ± 0.54
- promoter activity interaction Z-score [5, 11]: -0.126 ± 0.13
- promoter activity interaction Z-score [5, 12]: -0.374 ± 0.052
- promoter activity interaction Z-score [5, 13]: -0.287 ± 0.064
- promoter activity interaction Z-score [5, 14]: -0.322 ± 0.51
- promoter activity interaction Z-score [5, 15]: -0.403 ± 0.15
- promoter activity interaction Z-score [5, 16]: -0.289 ± 0.029
- promoter activity interaction Z-score [5, 17]: -0.503 ± 0.07
- promoter activity interaction Z-score [5, 18]: -0.224 ± 0.42
- promoter activity interaction Z-score [5, 19]: -0.28 ± 0.14
- promoter activity interaction Z-score [5, 20]: -0.0803 ± 0.1
- promoter activity interaction Z-score [5, 21]: -0.502 ± 0.17
- promoter activity interaction Z-score [5, 22]: -0.113 ± 0.36
- promoter activity interaction Z-score [6, 7]: -0.23 ± 0.84
- promoter activity interaction Z-score [6, 8]: 0.608 ± 0.35
- promoter activity interaction Z-score [6, 9]: 0.27 ± 0.051
- promoter activity interaction Z-score [6, 10]: -0.223 ± 1.2
- promoter activity interaction Z-score [6, 11]: 1.12 ± 0.49
- promoter activity interaction Z-score [6, 12]: -0.382 ± 0.79
- promoter activity interaction Z-score [6, 13]: -0.826 ± 0.66
- promoter activity interaction Z-score [6, 14]: 0.183 ± 1.1
- promoter activity interaction Z-score [6, 15]: -0.0377 ± 0.24
- promoter activity interaction Z-score [6, 16]: 1.63 ± 0.99
- promoter activity interaction Z-score [6, 17]: -0.142 ± 0.15
- promoter activity interaction Z-score [6, 18]: 0.453 ± 0.22
- promoter activity interaction Z-score [6, 19]: 0.726 ± 1
- promoter activity interaction Z-score [6, 20]: 0.457 ± 1.5
- promoter activity interaction Z-score [6, 21]: -0.189 ± 0.24
- promoter activity interaction Z-score [6, 22]: 0.283 ± 0.55
